# Laboratory results as given in PubChem BioAssay AID1159580 (chemical genetic matrix, 2015).
# Values joined by “and” are separate entries in the source; they are usually repeats but may differ in a detail not shown here. Equal entries are not always repeated. Among all 5,500 compounds or so, about 2,000 (36%) were called active. Roughly 18% stayed inconclusive and do not appear here. Rule as the data show it: active = normalized growth mostly below about 0.91 (no sharp cut-off); inconclusive = no clear call, values can overlap the other calls; inactive = mostly above about 0.92. The list shows a part of the results.
# Test: chemical genetic growth profiling, strain panel (AID 1159580);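 also: tested at 20 µM; growth read once vehicle control cultures reached saturation at 30 °C; 1 = growth at the plate median or of vehicle wells; lower values mean less growth of the strain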
# Conditions: S. cerevisiae deletion strains, growth OD
smiles,measurement,setting,value
O=C(O)CCCOc1ccc(Cl)cc1Cl,normalized growth,"locus YAL013W, strain DEP1, stronger effect = lower value",0.993 (inactive)
same,normalized growth,"locus YAL021C, strain ccr4, stronger effect = lower value",0.941 (inactive)
same,normalized growth,"locus YAL026C, strain drs2, stronger effect = lower value",0.931 (inactive)
same,normalized growth,"locus YAL030W, strain snc1, stronger effect = lower value",0.944 (inactive)
same,normalized growth,"locus YBL061C, strain skt5, stronger effect = lower value",0.948 (inactive)
same,normalized growth,"locus YBR009C, strain hhf1, stronger effect = lower value",0.951 (inactive)
same,normalized growth,"locus YBR021W, strain FUR4, stronger effect = lower value",0.97 (inactive)
same,normalized growth,"locus YBR023C, strain chs3, stronger effect = lower value",0.954 (inactive)
same,normalized growth,"locus YBR171W, strain sec66, stronger effect = lower value",0.888 (active)
same,normalized growth,"locus YBR229C, strain ROT2, stronger effect = lower value",1.01 (inactive)
same,normalized growth,"locus YBR231C, strain swc5, stronger effect = lower value",0.962 (inactive)
same,normalized growth,"locus YBR279W, strain paf1, stronger effect = lower value",0.962 (inactive)
same,normalized growth,"locus YCL011C, strain gbp2, stronger effect = lower value",0.957 (inactive)
same,normalized growth,"locus YCL016C, strain dcc1, stronger effect = lower value",0.958 (inactive)
same,normalized growth,"locus YCL029C, strain bik1, stronger effect = lower value",1 (inactive)
same,normalized growth,"locus YCL061C, strain MRC1, stronger effect = lower value",0.938 (inactive)
same,normalized growth,"locus YCL069W, strain vba3, stronger effect = lower value",0.944 (inactive)
same,normalized growth,"locus YCR088W, strain abp1, stronger effect = lower value",0.929 (inactive)
same,normalized growth,"locus YDL005C, strain med2, stronger effect = lower value",0.946 (inactive)
same,normalized growth,"locus YDL035C, strain GPR1, stronger effect = lower value",1.01 (inactive)
same,normalized growth,"locus YDL040C, strain nat1, stronger effect = lower value",0.961 (inactive)
same,normalized growth,"locus YDL074C, strain BRE1, stronger effect = lower value",1 (inactive)
same,normalized growth,"locus YDL101C, strain DUN1, stronger effect = lower value",1.01 (inactive)
same,normalized growth,"locus YDL134C, strain PPH21, stronger effect = lower value",0.999 (inactive)
same,normalized growth,"locus YDL185W, strain tfp1, stronger effect = lower value",0.986 (inactive)
same,normalized growth,"locus YDL192W, strain arf1, stronger effect = lower value",1.02 (inactive)
same,normalized growth,"locus YDR001C, strain nth1, stronger effect = lower value",0.942 (inactive)
same,normalized growth,"locus YDR069C, strain doa4, stronger effect = lower value",0.955 (inactive)
same,normalized growth,"locus YDR101C, strain arx1, stronger effect = lower value",1.01 (inactive)
same,normalized growth,"locus YDR137W, strain rgp1, stronger effect = lower value",0.817 (active)
same,normalized growth,"locus YDR150W, strain NUM1, stronger effect = lower value",0.994 (inactive)
same,normalized growth,"locus YDR159W, strain sac3, stronger effect = lower value",0.902 (inactive)
same,normalized growth,"locus YDR162C, strain NBP2, stronger effect = lower value",0.99 (inactive)
same,normalized growth,"locus YDR195W, strain ref2",0.955 (inactive)
same,normalized growth,"locus YDR297W, strain sur2, stronger effect = lower value",0.962 (inactive)
same,normalized growth,"locus YDR318W, strain mcm21, stronger effect = lower value",1.01 (inactive)
same,normalized growth,"locus YDR334W, strain swr1, stronger effect = lower value",0.945 (inactive)
same,normalized growth,"locus YDR335W, strain msn5, stronger effect = lower value",0.943 (inactive)
same,normalized growth,"locus YDR388W, stronger effect = lower value",1.01 (inactive)
same,normalized growth,"locus YDR392W, strain spt3, stronger effect = lower value",0.893 (inactive)
same,normalized growth,"locus YDR502C, strain sam2, stronger effect = lower value",1.01 (inactive)
same,normalized growth,"locus YEL003W, strain gim4, stronger effect = lower value",0.963 (inactive)
same,normalized growth,"locus YEL037C, strain rad23, stronger effect = lower value",0.954 (inactive)
same,normalized growth,"locus YEL061C, strain CIN8 (second series), stronger effect = lower value",0.929 (inactive)
same,normalized growth,"locus YEL061C, strain CIN8, stronger effect = lower value",0.998 (inactive)
same,normalized growth,"locus YER015W, strain faa2, stronger effect = lower value",0.969 (inactive)
same,normalized growth,"locus YER016W, strain bim1, stronger effect = lower value",0.962 (inactive)
same,normalized growth,"locus YER110C, stronger effect = lower value",1.01 (inactive)
same,normalized growth,"locus YER111C, strain swi4, stronger effect = lower value",0.944 (inactive)
same,normalized growth,"locus YER155C, strain BEM2 (second series), stronger effect = lower value",0.887 (inactive)
same,normalized growth,"locus YER155C, strain BEM2, stronger effect = lower value",0.98 (inactive)
same,normalized growth,"locus YER167W, strain BCK2, stronger effect = lower value",0.991 (inactive)
same,normalized growth,"locus YFR010W, strain ubp6, stronger effect = lower value",0.951 (inactive)
same,normalized growth,"locus YGL078C, strain dbp3, stronger effect = lower value",1.01 (inactive)
same,normalized growth,"locus YGL086W, strain mad1, stronger effect = lower value",0.99 (inactive)
same,normalized growth,"locus YGL167C, strain pmr1, stronger effect = lower value",0.929 (inactive)
same,normalized growth,"locus YGL173C, strain kem1, stronger effect = lower value",0.952 (inactive)
same,normalized growth,"locus YGL227W, strain vid30, stronger effect = lower value",0.93 (inactive)
same,normalized growth,"locus YGL240W, strain doc1, stronger effect = lower value",0.912 (inactive)
same,normalized growth,"locus YGL248W, strain PDE1, stronger effect = lower value",1.01 (inactive)
same,normalized growth,"locus YGL253W, strain hxk2, stronger effect = lower value",0.939 (inactive)
same,normalized growth,"locus YGR078C, strain PAC10, stronger effect = lower value",1.01 (inactive)
same,normalized growth,"locus YGR135W, strain pre9, stronger effect = lower value",1.01 (inactive)
same,normalized growth,"locus YGR229C, strain SMI1, stronger effect = lower value",1.03 (inactive)
same,normalized growth,"locus YGR252W, strain gcn5, stronger effect = lower value",0.982 (inactive)
same,normalized growth,"locus YHR013C, strain ard1, stronger effect = lower value",0.93 (inactive)
same,normalized growth,"locus YHR027C, strain rpn1, stronger effect = lower value",0.938 (inactive)
same,normalized growth,"locus YHR030C, strain SLT2, stronger effect = lower value",0.999 (inactive) and 0.829 (active)
same,normalized growth,"locus YHR079C, strain IRE1 (second series), stronger effect = lower value",1.01 (inactive)
same,normalized growth,"locus YHR079C, strain IRE1, stronger effect = lower value",0.757 (active)
same,normalized growth,"locus YHR094C, strain hxt1, stronger effect = lower value",1.01 (inactive)
same,normalized growth,"locus YHR129C, strain ARP1, stronger effect = lower value",0.993 (inactive)
same,normalized growth,"locus YHR142W, strain chs7, stronger effect = lower value",0.939 (inactive)
same,normalized growth,"locus YHR200W, strain rpn10, stronger effect = lower value",1 (inactive)
same,normalized growth,"locus YIL066C, strain RNR3, stronger effect = lower value",1.01 (inactive)
same,normalized growth,"locus YIL073C, strain SPO22, stronger effect = lower value",1.1 (inactive)
same,normalized growth,"locus YIL125W, strain kgd1, stronger effect = lower value",0.991 (inactive)
same,normalized growth,"locus YIR030C, strain dcg1, stronger effect = lower value",1.01 (inactive)
same,normalized growth,"locus YJL092W, strain hpr5, stronger effect = lower value",0.94 (inactive)
same,normalized growth,"locus YJL095W, strain BCK1 (second series), stronger effect = lower value",0.95 (inactive)
same,normalized growth,"locus YJL095W, strain BCK1, stronger effect = lower value",1.01 (inactive) and 0.838 (active)
same,normalized growth,"locus YJL115W, strain asf1, stronger effect = lower value",0.922 (inactive)
same,normalized growth,"locus YJL129C, strain trk1, stronger effect = lower value",0.847 (active)
same,normalized growth,"locus YJL134W, strain LCB3, stronger effect = lower value",0.998 (inactive)
same,normalized growth,"locus YJL154C, strain vps35, stronger effect = lower value",0.948 (inactive)
same,normalized growth,"locus YJL164C, strain tpk1, stronger effect = lower value",0.961 (inactive)
same,normalized growth,"locus YJL166W, strain qcr8, stronger effect = lower value",0.942 (inactive)
same,normalized growth,"locus YJL168C, strain set2, stronger effect = lower value",1.01 (inactive)
same,normalized growth,"locus YJL187C, strain SWE1 (second series), stronger effect = lower value",0.999 (inactive)
same,normalized growth,"locus YJL187C, strain SWE1, stronger effect = lower value",0.947 (inactive)
same,normalized growth,"locus YJR043C, strain POL32, stronger effect = lower value",0.997 (inactive)
same,normalized growth,"locus YJR066W, strain TOR1, stronger effect = lower value",0.779 (active)
